Test results as given in PubChem BioAssay (Tox21).
Records with an inconclusive call do not appear. Active and inactive are the calls of the source. Unless noted, the call rests on the fitted dose curve; in most records, active means well fitted curve in the direction sought with a large enough effect in the repeat runs; inconclusive means weak or mixed curves; inactive means no such curve, though single readings can be large; an effect the other way counts as inactive or inconclusive.

How the values were obtained:
[1] = qHTS assay to identify aromatase inhibitors - cell viability counter screen (AID 743084);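 further: cells stimulated with testosterone during compound exposure; nearly all actives have a fitted effect of over 55% in size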
[2] = biological target: Aryl hydrocarbon receptor (Homo sapiens) (UniProt P35869); assay: qHTS assay to identify small molecule that activate the aryl hydrocarbon receptor (AhR) signaling pathway (AID 743085);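 further: HG2L7.5c1 human HepG2 liver cells with stably integrated DRE-driven firefly reporter; series mostly up to about 70 µM; nearly all actives have a fitted effect of over 15% in size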
Sequence of Aryl hydrocarbon receptor (Homo sapiens) (P35869 whole entry, looked up): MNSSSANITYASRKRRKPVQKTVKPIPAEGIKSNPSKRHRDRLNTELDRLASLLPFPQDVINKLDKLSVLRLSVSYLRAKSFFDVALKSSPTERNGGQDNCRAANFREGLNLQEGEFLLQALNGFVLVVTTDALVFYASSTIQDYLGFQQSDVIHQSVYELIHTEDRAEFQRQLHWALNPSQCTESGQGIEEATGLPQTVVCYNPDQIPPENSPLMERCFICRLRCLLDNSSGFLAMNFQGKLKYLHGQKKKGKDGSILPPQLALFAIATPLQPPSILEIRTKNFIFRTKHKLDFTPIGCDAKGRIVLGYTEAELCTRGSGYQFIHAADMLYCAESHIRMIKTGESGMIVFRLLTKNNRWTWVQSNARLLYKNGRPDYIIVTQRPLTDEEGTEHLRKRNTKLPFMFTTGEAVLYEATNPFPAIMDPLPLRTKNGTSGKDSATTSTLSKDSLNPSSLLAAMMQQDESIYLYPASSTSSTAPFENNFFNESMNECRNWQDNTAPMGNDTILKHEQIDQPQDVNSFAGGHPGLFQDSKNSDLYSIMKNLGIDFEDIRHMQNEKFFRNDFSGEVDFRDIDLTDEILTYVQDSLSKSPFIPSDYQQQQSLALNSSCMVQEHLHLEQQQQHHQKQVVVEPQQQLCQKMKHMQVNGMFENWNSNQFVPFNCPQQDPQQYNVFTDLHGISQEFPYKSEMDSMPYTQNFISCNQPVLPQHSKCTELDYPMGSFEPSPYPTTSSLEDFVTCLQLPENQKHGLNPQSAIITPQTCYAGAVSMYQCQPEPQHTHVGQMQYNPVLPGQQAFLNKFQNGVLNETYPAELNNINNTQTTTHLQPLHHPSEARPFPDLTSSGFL
Summary of the method: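 HepG2 cells stably carrying a 20-DRE firefly luciferase reporter (HG2L7.5c1) treated with compound for 24 hr at 37C. Luciferase read by ONE-Glo luminescence, with CellTiter-Fluor viability read first.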

[3] = qHTS assay to identify small molecule that activate the aryl hydrocarbon receptor (AhR) signaling pathway - cell viability counter screen (AID 743086);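 further: HepG2 liver cells carrying the AhR DRE luciferase reporter; series mostly up to about 70 µM; nearly all actives have a fitted effect of over 45% in size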
Summary of the method: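 HepG2-AhR-luc (HG2L7.5c1) cells, 4000/well, treated 24 h at 37 C with compound; viability measured as CellTiter-Fluor fluorescence after 30 min in the same wells as the luciferase read.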

[4] = biological target: Peroxisome proliferator-activated receptor gamma (Homo sapiens) (UniProt P37231); assay: qHTS assay to identify small molecule agonists of the peroxisome proliferator-activated receptor gamma (PPARg) signaling pathway (AID 743094; active means well fitted activation curve with a large enough effect in the signal ratio in the repeat runs, not every such curve was filed as active; the % refers to the signal ratio)
Sequence of Peroxisome proliferator-activated receptor gamma (Homo sapiens) (P37231 whole entry, looked up): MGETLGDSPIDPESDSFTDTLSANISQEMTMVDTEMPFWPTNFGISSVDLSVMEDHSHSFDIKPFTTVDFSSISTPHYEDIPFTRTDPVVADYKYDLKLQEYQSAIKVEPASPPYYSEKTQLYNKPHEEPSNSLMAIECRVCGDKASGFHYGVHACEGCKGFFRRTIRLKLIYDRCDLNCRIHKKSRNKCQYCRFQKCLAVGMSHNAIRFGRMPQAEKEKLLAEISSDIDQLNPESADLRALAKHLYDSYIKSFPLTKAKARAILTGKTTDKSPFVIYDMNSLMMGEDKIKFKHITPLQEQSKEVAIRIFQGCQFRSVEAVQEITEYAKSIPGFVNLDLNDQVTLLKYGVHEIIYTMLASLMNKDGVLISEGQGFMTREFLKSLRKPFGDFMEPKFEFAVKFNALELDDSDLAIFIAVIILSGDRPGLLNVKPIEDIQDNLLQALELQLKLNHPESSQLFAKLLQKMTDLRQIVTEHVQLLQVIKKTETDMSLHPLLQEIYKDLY
Summary of the method: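 GeneBLAzer PPARg UAS-bla HEK293H cells carrying a stably integrated beta-lactamase reporter were pre-incubated 5 h at 37C, then exposed to compounds in DMSO for 17 h at 37C; LiveBLAzer B/G FRET substrate was added for 1 h at room temperature and fluorescence read.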

[5] = biological target: Peroxisome proliferator-activated receptor gamma (Homo sapiens) (UniProt P37231); assay: qHTS assay to identify small molecule antagonists of the peroxisome proliferator-activated receptor gamma (PPARg) signaling pathway (AID 743191; calls by dose curve; further: series mostly up to about 63 µM; nearly all actives have a fitted effect of over 30% in size)
Summary of the method: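 GeneBLAzer PPARg UAS-bla HEK293H cells, 5 h post-plating, exposed to compounds 17 h at 37C. LiveBLAzer B/G FRET substrate added for 1 h at room temperature; beta-lactamase reporter read by fluorescence intensity.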

[6] = qHTS assay to identify small molecule antagonists of the peroxisome proliferator-activated receptor gamma (PPARg) signaling pathway - cell viability counter screen (AID 743194); further: nearly all actives have a fitted effect of over 55% in size
Summary of the method: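 Cytotoxicity counter screen in PPARg-bla HEK293H cells, same wells as reporter assay. Compounds plus 50 nM rosiglitazone (final) for 17 h at 37 C, then viability read by CellTiter-Glo luminescence.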

[7] = qHTS assay for small molecule agonists of the antioxidant response element (ARE) signaling pathway - cell viability counter screen (AID 743203; calls by dose curve; further: nearly all actives have a fitted effect of over 55% in size)
Summary of the method: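 CellSensor ARE-bla HepG2 cells, 2,000 per well, rested 5 hrs at 37C/5% CO2, then exposed to compound in DMSO for 16 hrs; viability read as CellTiter-Glo luminescence after 30 min at room temperature, in the reporter wells.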

[8] = qHTS assay for small molecule activators of the heat shock response signaling pathway - cell viability counter screen (AID 743209); further: nearly all actives have a fitted effect of over 50% in size
Summary of the method: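 CellSensor HSE-bla HeLa cells, plated overnight at 37 C/5% CO2, were exposed to compounds in DMSO for 5 h at 37 C. Viability was then read in the same wells by CellTiter-Glo luminescence after 30 min at room temperature.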

[9] = qHTS assay to identify small molecule agonists of the peroxisome proliferator-activated receptor delta (PPARd) signaling pathway - cell viability counter screen (AID 743211); further: nearly all actives have a fitted effect of over 55% in size
Summary of the method: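 PPARd-bla HEK293H cells (3000/well) were pre-incubated 5 h at 37 C, then exposed to compound for 17 h at 37 C. After 2 h with LiveBLAzer substrate, CellTiter-Glo was added to the same wells; luminescence read after 30 min at room temperature.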

[10] = qHTS assay to identify small molecule antagonists of the peroxisome proliferator-activated receptor delta (PPARd) signaling pathway - cell viability counter screen (AID 743213); further: nearly all actives have a fitted effect of over 50% in size; further: potency means the concentration at half of the fitted maximal effect
Summary of the method: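 HEK293H PPARd UAS-bla cells, 5 h pre-incubation, compound + L165041 300 nM final, 17 h 37 C; B/G FRET substrate 2 h RT; then CellTiter-Glo 30 min RT, luminescence.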

[11] = qHTS assay to identify small molecule agonists of the farnesoid-X-receptor (FXR) signaling pathway - cell viability counter screen (AID 743218); further: nearly all actives have a fitted effect of over 45% in size
Summary of the method: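 FXR-UAS-bla HEK 293T cells, plated 5 h at 37 C, were exposed to compounds for 16 h at 37 C. CellTiter-Glo was then added to the same wells as the bla readout; luminescence read after 30 min at room temperature.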

[12] = qHTS assay to identify small molecule antagonists of the farnesoid-X-receptor (FXR) signaling pathway - cell viability counter screen (AID 743221; active means well fitted cell-killing curve with a large enough effect in the repeat runs, not every such curve was filed as active; further: nearly all actives have a fitted effect of over 50% in size)
Summary of the method: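 GeneBLAzer FXR-UAS-bla HEK 293T cells, compound plus chenodeoxycholic acid (50 uM final), 16 h at 37 C. CellTiter-Glo added to the same wells after the beta-lactamase read; luminescence read after 30 min at room temperature as viability.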

[13] = biological target: Vitamin D3 receptor (Homo sapiens) (UniProt P11473); assay: qHTS assay to identify small molecule agonists of the vitamin D receptor (VDR) signaling pathway (AID 743222; calls by dose curve)
Sequence of Vitamin D3 receptor (Homo sapiens) (P11473 whole entry, looked up): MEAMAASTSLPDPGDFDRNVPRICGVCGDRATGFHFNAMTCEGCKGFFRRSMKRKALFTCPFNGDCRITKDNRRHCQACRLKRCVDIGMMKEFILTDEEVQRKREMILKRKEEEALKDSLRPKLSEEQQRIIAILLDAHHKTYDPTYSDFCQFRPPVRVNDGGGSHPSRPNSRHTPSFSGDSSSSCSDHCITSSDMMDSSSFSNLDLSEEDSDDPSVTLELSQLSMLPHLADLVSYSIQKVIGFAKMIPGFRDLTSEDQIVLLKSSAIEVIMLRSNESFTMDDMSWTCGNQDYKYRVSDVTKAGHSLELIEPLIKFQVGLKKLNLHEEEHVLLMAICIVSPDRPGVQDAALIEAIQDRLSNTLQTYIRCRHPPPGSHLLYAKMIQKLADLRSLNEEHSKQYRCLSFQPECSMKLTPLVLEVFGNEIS
Summary of the method: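 VDR-bla cells were plated 4 h at 37C/5% CO2, then exposed to compounds in DMSO for 16 h. After LiveBLAzer B/G FRET substrate addition and 2 h at room temperature, beta-lactamase reporter fluorescence was read.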

[14] = qHTS assay for small molecule agonists of the antioxidant response element (ARE) signaling pathway (AID 743202; active means well fitted activation curve with a large enough effect in the signal ratio in the repeat runs, not every such curve was filed as active; the % refers to the signal ratio; further: potency means the concentration at half of the fitted maximal effect)
Summary of the method: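 ARE-bla HepG2 cells (beta-lactamase reporter under the antioxidant response element), plated 5 hours, then exposed to compounds 16 hours at 37 C. LiveBLAzer B/G FRET substrate added for 2 hours at room temperature; fluorescence intensity read.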

[15] = qHTS assay for small molecule activators of the heat shock response signaling pathway (AID 743210; active means well fitted activation curve with a large enough effect in the signal ratio in the repeat runs, with a control signal flat, not every such curve was filed as active; the % refers to the signal ratio; further: series mostly up to about 63 µM)
Summary of the method: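 HSE-bla HeLa cells (beta-lactamase reporter under heat shock response elements), plated overnight, then exposed to compounds 5 h at 37 C; LiveBLAzer B/G FRET substrate added, 2.5 h at room temperature, fluorescence intensity read.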

[16] = biological target: Bile acid receptor (Homo sapiens) (UniProt Q96RI1); assay: qHTS assay to identify small molecule antagonists of the farnesoid-X-receptor (FXR) signaling pathway (AID 743217; active means well fitted inhibition curve with a large enough effect in the signal ratio in the repeat runs, not every such curve was filed as active; the % refers to the signal ratio)
Sequence of Bile acid receptor (Homo sapiens) (Q96RI1 whole entry, looked up): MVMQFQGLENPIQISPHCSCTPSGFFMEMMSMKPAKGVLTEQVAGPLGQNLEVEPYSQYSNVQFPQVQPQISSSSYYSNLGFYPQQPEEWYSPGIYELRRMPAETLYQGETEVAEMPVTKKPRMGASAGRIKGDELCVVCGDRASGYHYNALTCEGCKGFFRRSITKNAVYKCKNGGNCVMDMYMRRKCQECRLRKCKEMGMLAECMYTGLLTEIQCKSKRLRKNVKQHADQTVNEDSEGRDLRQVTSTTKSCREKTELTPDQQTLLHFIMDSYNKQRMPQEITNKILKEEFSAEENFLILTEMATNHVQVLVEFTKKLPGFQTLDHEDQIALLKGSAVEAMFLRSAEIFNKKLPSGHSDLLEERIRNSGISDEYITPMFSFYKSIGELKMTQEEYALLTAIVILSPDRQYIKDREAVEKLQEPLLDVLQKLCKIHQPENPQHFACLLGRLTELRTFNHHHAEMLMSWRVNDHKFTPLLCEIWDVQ
Summary of the method: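 FXR-UAS-bla HEK 293T cells pre-incubated 5 h at 37 °C, then exposed to compounds with chenodeoxycholic acid (50 uM final) for 16 h at 37 °C. Beta-lactamase reporter read by LiveBLAzer B/G FRET substrate fluorescence after 2 h at room temperature.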

[17] = biological target: Bile acid receptor (Homo sapiens) (UniProt Q96RI1); assay: qHTS assay to identify small molecule agonists of the farnesoid-X-receptor (FXR) signaling pathway (AID 743220; active means well fitted activation curve with a large enough effect in the signal ratio in the repeat runs, not every such curve was filed as active; the % refers to the signal ratio)
Summary of the method: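 Beta-lactamase reporter under UAS control in GeneBLAzer FXR HEK 293T cells (5000/well) measured with LiveBLAzer FRET substrate after 2 h at room temperature. Compound exposure lasted 16 h at 37C.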

[18] = biological target: Peroxisome proliferator-activated receptor delta (Homo sapiens) (UniProt Q03181); assay: qHTS assay to identify small molecule antagonists of the peroxisome proliferator-activated receptor delta (PPARd) signaling pathway (AID 743215; active means well fitted inhibition curve with a large enough effect in the signal ratio in the repeat runs, not every such curve was filed as active; the % refers to the signal ratio;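 further: cells stimulated with agonist L165041 at 300 nM final during compound exposure; series mostly up to about 62 µM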)
Sequence of Peroxisome proliferator-activated receptor delta (Homo sapiens) (Q03181 whole entry, looked up): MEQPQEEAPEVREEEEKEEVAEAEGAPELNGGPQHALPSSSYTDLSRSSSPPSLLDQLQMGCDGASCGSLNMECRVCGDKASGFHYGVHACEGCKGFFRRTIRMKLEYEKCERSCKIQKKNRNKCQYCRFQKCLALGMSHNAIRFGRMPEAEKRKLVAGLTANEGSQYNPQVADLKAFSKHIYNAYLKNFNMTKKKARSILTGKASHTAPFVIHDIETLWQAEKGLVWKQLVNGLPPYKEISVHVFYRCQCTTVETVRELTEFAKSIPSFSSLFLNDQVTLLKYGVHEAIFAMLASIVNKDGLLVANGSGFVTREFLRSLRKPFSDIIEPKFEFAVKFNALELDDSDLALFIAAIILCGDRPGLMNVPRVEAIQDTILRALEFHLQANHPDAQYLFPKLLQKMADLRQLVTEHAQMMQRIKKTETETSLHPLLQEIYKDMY
Summary of the method: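 PPARd UAS-bla HEK293H cells were pre-incubated 5 h at 37 C, then given test compounds in DMSO plus agonist L165041 (300 nM final). After 17 h at 37 C, beta-lactamase FRET substrate was added; fluorescence read after 2 h at room temperature.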

[19] = biological target: Vitamin D3 receptor (Homo sapiens) (UniProt P11473); assay: qHTS assay to identify small molecule antagonists of the vitamin D receptor (VDR) signaling pathway (AID 743223; active means well fitted inhibition curve with a large enough effect in the signal ratio in the repeat runs, not every such curve was filed as active; the % refers to the signal ratio)
Summary of the method: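 VDR-bla cells were treated with compound plus 3 nM final 1alpha,25-dihydroxyvitamin D3 for 16 h at 37C. Beta-lactamase reporter read by B/G FRET substrate fluorescence after 2 h at room temperature. qHTS format.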

[20] = biological target: Peroxisome proliferator-activated receptor delta (Homo sapiens) (UniProt Q03181); assay: qHTS assay to identify small molecule agonists of the peroxisome proliferator-activated receptor delta (PPARd) signaling pathway (AID 743212; calls by dose curve)
Summary of the method: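 GeneBLAzer UAS-bla HEK293H cells carrying a PPARδ construct were exposed to compounds at 37 °C. Beta-lactamase activity was read by FRET fluorescence after 2 h at room temperature with LiveBLAzer B/G substrate.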
On the % scale 0 is the no-effect control and ±100 the full control effect.

CCCCOC(=O)CC#N
inactive: Potency [1] | Potency [2] | Potency [3] | Potency [4] | Potency [5] | Potency [6] | Potency [7] | outcome [8] | Potency [9] | Potency [11] | Potency [12] | outcome [13]
active: Potency [10] 57.6 µM

Cc1c(Cl)cccc1Nc1ccccc1C(=O)O
inactive: Potency [1] | Potency [2] | Potency [3] | Potency [4] | Potency [6] | Potency [7] | outcome [8] | outcome [15] | Potency [9] | Potency [10] | outcome [16] | outcome [17] | Potency [12]
active: Potency [14] 26.6 µM

CCCCCCCCCCCCSCCOCCO
inactive: Potency [1] | Potency [2] | Potency [3] | Potency [4] | Potency [6] | Potency [14] | Potency [7] | outcome [8] | outcome [15] | Potency [9] | outcome [16] | Potency [11] | outcome [17] | Potency [12]

CC(C)CCCCCOC(=O)CS
inactive: Potency [1] | Potency [2] | Potency [3] | Potency [4] | Potency [5] | Potency [6] | Potency [7] | outcome [8] | outcome [15] | Potency [9] | Potency [10] | Potency [11] | Potency [12]

O=C(O)c1ccccc1[N+](=O)[O-]
inactive: Potency [1] | Potency [2] | Potency [3] | Potency [4] | Potency [5] | Potency [6] | Potency [7] | outcome [8] | outcome [15] | Potency [9] | Potency [10] | outcome [18] | outcome [17] | outcome [13] | outcome [19]

CCCc1nc(C)c2c(=O)[nH]c(-c3cc(S(=O)(=O)N4CCN(CC)CC4)ccc3OCC)nn12
inactive: Potency [1] | Potency [2] | Potency [3] | Potency [4] | Potency [5] | Potency [7] | outcome [8] | outcome [15] | Potency [9] | Potency [20] | outcome [18] | Potency [11] | Potency [12] | outcome [13] | outcome [19]

O=C1CCCN1CCO
inactive: Potency [1] | Potency [2] | Potency [3] | Potency [4] | Potency [5] | Potency [6] | Potency [7] | outcome [8] | Potency [9] | outcome [18] | outcome [13]

CCCCCCCCCCCCCCCCCCCl
inactive: activity change, negative = cytotoxicity [1] 0.528% [at 8.47 µM] | activation [2] -0.694% [at 8.47 µM] | viability change, negative = cytotoxic [3] -5.7% [at 8.47 µM] | ratio activity, negative = inhibition [5] 3.29% [at 5.95 µM] | activity change, negative = cytotoxicity [6] 3.5% [at 5.95 µM] | activation [14] -2.23% [at 8.36 µM] | viability change, negative = cytotoxic [7] 1.36% [at 8.36 µM] | activity change, negative = cytotoxicity [8] -2.21% [at 5.95 µM] | activation [15] -1.98% [at 5.95 µM] | activity change, negative = cytotoxicity [9] 0.407% [at 5.95 µM] | activation [20] 0.183% [at 5.95 µM] | viability change, negative = cytotoxic [10] -29.3% [at 6.26 µM] | ratio activity, negative = inhibition [18] -12.3% [at 6.26 µM] | activity change, negative = inhibition [16] -9.56% [at 5.95 µM] | activation [17] 0.479% [at 5.95 µM] | activity change, negative = cytotoxicity [12] 0.201% [at 5.95 µM] | activation [13] 1.2% [at 6.01 µM] | activity change, negative = inhibition [19] 1.88% [at 6.95 µM]

c1ccc(CN(Cc2ccccc2)Cc2ccccc2)cc1
inactive: Potency [1] | Potency [2] | Potency [3] | Potency [4] | Potency [7] | outcome [8] | outcome [15] | Potency [11] | Potency [12] | outcome [13] | outcome [19]
